# From PubChem BioAssay
# CYP2C19 activ: human CYP2C19 activators, primary screen, biochemical, luminescence; recombinant CYP2C19, luciferin-H EGE luminescence; hits give high values; 0 = fully inhibited enzyme, 1 = untreated enzyme; activation factor at 5 µM; 96,000 tested, under 10 active;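 active means activation factor of at least 2 at 5 µM in the primary screen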;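 further: 0 = wells with 2.5 mM tranylcypromine and 1 = vehicle-only wells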
# CYP2C9 act: human CYP2C9 activators, primary screen, biochemical, luminescence; Cytochrome P450 2C9 (Homo sapiens), P11712; 96,000 compounds, 1.4% hits; AID 1024, 2008; activation factor at 5 µM; recombinant CYP2C9, luciferin-H conversion; hits give high values; factor 1 = untreated enzyme, 0 = blocked;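 active means activation factor of 2 or more for CYP2C9 at a 5 µM dose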;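 further: 0 = sulfaphenazole-blocked wells and 1 = vehicle-only wells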
# CYP2C9 inhib: blockers of cytochrome P450 2C9 activity – biochemical, luminescence, ADME assay, primary screen | CYP2C9 Supersomes, luciferin-H conversion | inhibition, % at 5 µM | 96,000 compounds, 20% hits | AID 777, 2007;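 active means blocking of liver enzyme CYP2C9 beyond about 50% at 5 µM, limit read from the data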
# CYP2C19 inh: blockers of cytochrome P450 2C19 activity – biochemical, luminescence, ADME assay, primary screen. P33261. CYP2C19 Supersomes, luciferin-H EGE luminescence, 30 min. 96,000 compounds, 21% hits. inhibition, % at 5 µM;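 active means CYP2C19 inhibition above a set limit at 5 µM in the primary screen, cut at about 50% in these data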;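 further: plate controls were negative control wells for no effect and 2.5 mM tranylcypromine positive control for full effect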
# CD11b adhes inh: inhibitors of CD11b/CD18 adhesion to fibrinogen, primary screen, K562 cells, luminescence. AID 1497, 2009. Integrin beta-2 (Homo sapiens) + Integrin alpha-M (Homo sapiens), P05107+P11215. inhibition, % at 10 µM. 93,000 compounds, 0.54% hits. ATPlite luminescence; Mn2+ added to activate the integrin;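 active means primary inhibition of 50% or more at 10 µM, then 40% or more on retest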
# Mac1 fbg enh: enhancers of CD11b/CD18 adhesion to fibrinogen, primary screen, K562 cells, luminescence. Integrin beta-2 (Homo sapiens) + Integrin alpha-M (Homo sapiens), P05107+P11215. ATPlite luminescence. activation, % at 10 µM. 93,000 compounds, 0.07% hits;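 active means 10 µM primary screen giving 50% or more activity, confirmed by 40% or more on retest at that dose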
# * marks the source's active call; other numbers are inactive results; x = no result shown. Most compounds without a hit are left out; they make up all but 28% or so of the library.
SMILES,CYP2C19 activ,CYP2C9 act,CYP2C9 inhib,CYP2C19 inh,CD11b adhes inh,Mac1 fbg enh
CCOC(=O)c1ccc(NC(=O)CCC2COc3ccccc3O2)cc1 (configuration not stated),0.9,0.3,69*,12,x,x
O=C(c1noc2c1CCCC2)N1CCOCC1,0.9,0.7,27,10,7,1
CCOc1ccc2nc(SCC#N)c(C#N)cc2c1,0.9,0.3,67*,11,-18,-4
COCCn1nnnc1C(c1ccccc1OC)N1CCN(c2ccccc2)CC1 (configuration not stated),0.7,0.9,10,34,-9,-1
COc1cc(NC(=S)N2CCN(c3ccccn3)CC2)cc(OC)c1,x,x,x,x,-24,10
COc1ccccc1OCc1ccc(C(=O)OCC2CCCO2)o1 (configuration not stated),0.2,1.2,-16,76*,-43,-2
CCn1c(COc2ccc(C)cc2)nnc1SCC(=O)C(C)(C)C,0.5,0.5,51*,50,-1,-2
O=C(NCc1ccc2c(c1)OCO2)c1ccc(COc2cccc(Cl)c2)o1,0.4,0.1,88*,64*,4,8
COc1ccc(C(=O)c2cc3ccc(O)cc3oc2=O)cc1,0.4,0.7,35,63*,6,-1
CCCCCCc1cc2cc(-c3nnc(-c4ccccc4OC)o3)c(=O)oc2cc1O,0.5,0,97*,48,87,2
CCOC(=O)c1c(Nc2nc(C)c(C(=O)NC)s2)sc(C)c1C,0.6,0.4,65*,40,-6,7
O=C(CSc1nnc(-c2ccco2)o1)NC1CCCCC1,0.4,0.9,10,55*,-7,-3
CC1CCCN(S(=O)(=O)c2ccc(S(=O)(=O)NC(C)c3cccs3)cc2)C1 (configuration not stated),0,0.3,74*,100*,10,-4
CC(C)CSc1ncnc2c1oc1nc3c(cc12)COC(C)(C)C3,0.8,0.3,72*,21,-1,-1
Cc1cc(C(=O)O)c(CCCN)s1,1,1.1,-8,-4,-2,1
Clc1ccc(Cn2ncc3c(NCc4ccco4)ncnc32)c(Cl)c1,0.8,2.8*,-180,22,13,-7
Clc1ccc(-c2noc(CN3CCCC3)n2)cc1,0.4,1,4,55*,2,-8
O=C1CCC(C(=O)OCC(=O)c2c[nH]c3ccccc23)=NN1,x,x,x,x,-2,-1
COc1cccc(NS(=O)(=O)c2ccc(NC(C)=O)cc2)c1,0.4,0.8,22,60*,-22,0
C=CCn1cc(C(=O)NCCCOC)c(=O)c2cc(S(=O)(=O)N(CC)CC)ccc21,1.1,0.4,59*,-8,-6,-1
CCCC(=O)Nc1ccccc1NC(=O)CN(C)S(=O)(=O)c1ccc(C)cc1,0.9,0.5,49,10,-20,0
Cc1cccc(C)c1NC(=O)C/C(N)=N/O,0.9,0.9,11,13,-2,0
CCOc1ccccc1CNS(=O)(=O)c1ccc2c(c1)oc(=O)n2C,0.2,2.3*,-129,78*,-1,1
O=C(CCN1CCC(c2ccccc2)C1)c1cccs1 (configuration not stated),0.2,0.8,25,78*,-4,-2
CN1OC(CC(=O)O)N(c2ccc(Cl)cc2)C1=O (configuration not stated),1,0.9,7,2,-1,-1
N#CC(Cc1ccc(OC(F)F)cc1)c1nc2ccccc2[nH]1 (configuration not stated),x,x,x,x,18,-3
